# Screening results from PubChem.
# Hits are enriched below; roughly 7.2% of the tested compounds scored in any of these assays.
# LASV entry inh = qHTS for Inhibitors of binding or entry into cells for Lassa Virus; AID 540256, 2011; Lassa virus pseudotype entry inhibition, cell reporter; Potency, µM (titrated, usually from 37.9 µM), actives largely listed as inhibitors; hit rate 1.2% among 300,000; calls by dose curve; tested in HEK293 cells; note: nearly all actives have a fitted effect of over 50% in size
# Marburg entry inh = qHTS for inhibitors of binding or entry into cells for Marburg Virus | Marburg virus pseudotyped entry inhibition, cell reporter | hit rate 1.8% among 300,000 | Potency, µM (top dose mostly 37.8 µM), actives largely listed as inhibitors | AID 540276, 2011; calls by dose curve; tested in HEK293 cells
# HCV inh = qHTS Assay for Inhibitors of Hepatitis C Virus (HCV). Huh7.5.1 HCVcc-Cre infection, luciferase reporter, 44 h. hit rate 3.4% among 340,000. Potency, µM (top dose mostly 41.8 µM), most hits filed as inhibitors
#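 Luciferase read-out (15 sec integration) after a 15 min room-temperature substrate step quantifies HCVcc-Cre infection. Cells, 1,000 per well, had compound added 4 h post-plating, then virus at ~0.5 moi, and were cultured 44 h.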
# FMDV inh = High Throughput Screening for Foot and Mouth Disease Virus Antivirals; hit rate 1.2% among 410,000; FMDV antiviral cell-based qHTS; Potency, µM (highest dose often 57.9 µM), hits mostly inhibitors; calls by dose curve; tested in HEK293T cells; note: read-out not given here; nearly all actives have a fitted effect of over 45% in size
# RE007 growth inh = qHTS Assay for Inhibitors of the HIV-1 protein Vpr; S. pombe RE007 Vpr strain, BacTiter-Glo ATP luminescence, 24 h; Potency, µM (titrated, usually from 92.2 µM), actives largely listed as inhibitors; hit rate 0.21% among 360,000; active = well fitted falling curve with a large enough effect; inconclusive = small, poorly fitted or top-dose-only effect; inactive = no such curve, though single readings can be large or run the other way; note: nearly all actives have a fitted effect of over 50% in size
#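 Fission yeast strain RE007, carrying one chromosomally integrated HIV-1 vpr copy, was seeded at OD 0.01 in PMG+AL medium with 23 nL pinned compound. After 24 h at 30 °C and 99% humidity, viability was read by BacTiter-Glo luminescence.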
# Sm TGR block = qHTS Assay for the Inhibitors of Schistosoma Mansoni Peroxiredoxins. purified TGR, DTNB reduction, TNB absorbance 405 nm. hit rate 3% among 360,000. AID 485364, 2010. Potency, µM (top dose mostly 114 µM), most hits filed as inhibitors; note: nearly all actives have a fitted effect of over 60% in size
#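 TGR 20 nM + NADPH 100 uM (dispensed conc.), cpd preinc 15 min RT; start with NADPH (500 uM addition) then DTNB (15 mM addition). Kinetic TNB absorbance, 405 nm filter. Four-parameter Hill fit across titration.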
# A number is an active result; n = inactive; u = inconclusive; x = no result shown; [ ] = dose if it differs, or a comment. Unless noted, calls come from the whole dose curve; as a rule, active = well fitted curve in the direction sought with a large enough effect; inconclusive = small, poorly fitted or top-dose-only effect, or another doubt; inactive = no such curve, though single readings can be large; an effect the other way counts as inactive or inconclusive.
SMILES,LASV entry inh,Marburg entry inh,HCV inh,FMDV inh,RE007 growth inh,Sm TGR block
Nc1nonc1-c1nc2ccccc2n1CC(=O)Nc1cccc(Cl)c1Cl,u,x,x,n,x,n
O=C(COC(=O)c1ccc(O)cc1O)N=c1sccn1Cc1ccccc1Cl,u,u,7.9µM,u,n,n
Cc1cc(CN2CCC(n3nccc3NC(=O)c3ccccc3Cl)CC2)cc(C)c1O,x,x,n,n,n,45µM
Cc1cccc(/C=C/C(=O)c2ccc(NC3=NCCCS3)cc2)c1,n,u,11µM,u,n,n
CC1(C)CC(=O)N(c2cc(Cl)ccc2Cl)C(=O)C1,x,x,n,n,n,n
Cc1ccccc1Cn1c(C)c(CNCCCc2ccccc2)c(C(=O)O)c1C,u,n,x,n,x,n
CC[C@@]1(C(=O)OC)N[C@H](CN(C)S(=O)(=O)c2ccc(C(C)(C)C)cc2)[C@@H]2C(=O)N(Cc3ccccc3)C(=O)[C@@H]21,x,x,n,n,n,x
CCSc1nnc([C@H](Cc2ccccc2)NC(=O)OC(C)(C)C)o1,u,n,n,n,n,n
COc1ccc(OC)c2sc(N3CCc4ccccc4C3)nc12,n,n,u,n,n,n
O=C(NCc1ccc2c(c1)OCO2)c1nc(S(=O)(=O)Cc2ccccc2)ncc1Cl,u,u,u,16µM,n,3.2µM
O=C(CN(c1cc(C(F)(F)F)ccc1Cl)S(=O)(=O)c1ccccc1)NCCc1ccccc1,n,n,x,n,x,n
CSc1ccc(CNCCCN(C)C)cc1,u,u,5µM,n,n,n
Cc1ccc(Nc2c(-c3ccco3)nc3nc(C)cc(C)n23)cc1,n,u,n,n,n,31.6µM
COc1cccc(C(=O)Nc2ccc(NC(=O)C(C)(C)C)cn2)c1,7.08µM,12.6µM,u,n,n,n
CCOC(=O)CCCN1C(=O)CCn2nc(-c3cn(C)c4ccccc34)cc21,n,u,x,n,x,n
COc1ccc(OC)c(Nc2nc(N)nc(CCl)n2)c1,u,n,4µM,u,n,32µM
CCCCNC(=O)N1CCN(c2ccnc3cc(Cl)ccc23)CC1,n,u,n,31.6µM,n,n
Cc1cccc(-c2nc(SCC(=O)Nc3ccc4c(c3)OCO4)c(-c3ccccc3)[nH]2)c1,u,n,x,u,x,n
CCOCC(=O)Nc1c(C(=O)Nc2ccc3c(c2)OCCO3)oc2ccccc12,u,u,u,n,n,n
Cc1ccc(S(=O)(=O)Nc2ccc3c(c2)c2c(n3S(=O)(=O)c3ccc(C)cc3)CCCC2=O)cc1,u,u,u,n,n,u
O=C(/C=C/c1ccc([N+](=O)[O-])cc1)c1cccs1,x,x,n,n,n,n
CCN(CC)/C(Sc1ccccc1)=C(/C(Cl)=C(Cl)Cl)[N+](=O)[O-],n,n,n,n,n,56µM
COc1ccc(Cn2c(C(=O)O)c(CNC3CCCCC3)c3ccc(C)cc32)cc1,n,x,x,n,x,n
COC(=O)c1c(NC(=O)c2nc(SCc3ccccc3C)ncc2Cl)sc2c1CCCC2,n,n,x,n,x,n
Cc1ccccc1OCCOc1ccccc1C=C(C#N)C#N,u,n,n,x,x,4µM
COC(=O)NC(CCc1ccccc1)C(C(=O)OC)C(=O)OC (configuration not stated),u,n,x,x,x,x
C=CC1=C(C(=O)O)N2C(=O)C(NC(=O)Cc3ccccc3)C2SC1 (configuration not stated),n,n,n,x,n,10µM
CC1Cc2ccccc2N1C(=O)CSc1nnc2c(n1)[nH]c1ccccc12 (configuration not stated),n,n,n,14.1µM,n,n
O=C(O)CCc1ccc(-c2cccs2)n1NC(=O)c1ccc(O)cc1,u,n,n,n,n,n
COCCn1c(C)cc(C(=O)COC(=O)c2ccc3c(c2)NC(=O)CS3)c1C,n,u,u,u,n,n
